Measured values as given in the supplement of paper PMC12340641.
The full ranking holds about 1,000 compounds; the median of “relative growth in counter assay (no AraC = 100%, AraC + DMSO = 0%)” is about -1.1, and the highest 2% start at about 20. The full list was thinned out, with the highest values kept by preference.

Test system: HEK293FT dCK*-only
Assay: relative growth in counter assay (no AraC = 100%, AraC + DMSO = 0%); higher = more growth rescue independent of IKZF1
Details: compound concentration: 5 uM; AraC concentration: 0.3 uM; overnight pretreatment + 4 days AraC
Method: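 Growth recovery screen of the molecular-glue-like (Specs) library. HEK293FT cells expressing a dCK*-IKZF1 fusion (primary) or dCK* alone (counter) were pretreated overnight with compound at 5 uM, then given 0.3 uM AraC for 4 days. Hoechst nuclei were counted by imaging. Primary: normalised to pomalidomide (100%) and DMSO (0%), mean of 2 replicates. Counter: normalised to no-AraC (100%) and AraC+DMSO (0%), single replicate.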

Row | SMILES | relative growth in counter assay
1 | O=[N+]([O-])c1ccc(S(=O)(=O)Nc2ccccn2)cc1 | -0.83%
2 | O=C(Nc1ccc(S(=O)(=O)Nc2ccccn2)cc1)c1cccc(Cl)c1 | -0.42%
3 | Cc1cnc(Nc2cccc(C3CCN(C(=O)C4C5C=CC(C5)C4C(=O)NCCO)CC3)n2)s1 (stereo not drawn) | -24.7%
4 | Cc1csc(Nc2cccc(C3CCCN3C(=O)c3cnc(C)nc3C)n2)n1 (stereo not drawn) | -4.08%
5 | COc1nccnc1NS(=O)(=O)c1ccc(NC(=S)NC(=O)/C=C/c2cccs2)cc1 | 8.21%
6 | CS(=O)(=O)Nc1ccc(S(=O)(=O)Nc2ncccn2)cc1 | 3.46%
7 | CCC(Oc1ccccc1)C(=O)Nc1ccc(S(=O)(=O)Nc2nc(C)cc(C)n2)cc1 (stereo not drawn) | -3.58%
8 | Cc1cnc(Nc2cccc(CC3CCN(C(=O)C4CCCCC4)CC3)n2)s1 | -6.51%
9 | CCCc1cnc(Nc2cccc(C3CCN(C(=O)C4CCCCN4CCO)CC3)n2)s1 (stereo not drawn) | -7.08%
10 | Cc1cc(C)nc(NS(=O)(=O)c2ccc(NS(=O)(=O)/C=C/c3ccccc3)cc2)n1 | 5.62%
11 | Cc1cnc(Nc2cccc(C3CN(C(=O)C4(c5ccccc5)CC4)CCO3)n2)s1 (stereo not drawn) | -7.66%
12 | CC(=O)Nc1ccc(S(=O)(=O)Nc2nc(C)cc(C)n2)cc1 | -0.14%
13 | Cc1ccn(CCC(=O)N2CCOC(c3cccc(Nc4ncc(C)s4)n3)C2)n1 (stereo not drawn) | -1.16%
14 | CC(Oc1ccccc1)C(=O)Nc1ccc(S(=O)(=O)Nc2ncccn2)cc1 (stereo not drawn) | 0.06%
15 | Cc1cnc(Nc2cccc(C3CCN(C(=O)CCc4nc5ccccc5[nH]4)CC3)n2)s1 | -4.59%
16 | Cc1cnc(Nc2cccc(C(CO)C3CCN(C(=O)c4cccc(Cl)c4F)CC3)n2)s1 (stereo not drawn) | -1.22%
17 | CC(=O)Nc1ccc(S(=O)(=O)Nc2ncccn2)cc1 | -1.98%
18 | COCC(=O)N1CCC(c2cccc(Nc3nc(C)cs3)n2)CC1 | 14%
19 | COc1ccc(CCC(=O)N2CCOC(c3cccc(Nc4ncc(C)s4)n3)C2)cc1 (stereo not drawn) | 9.66%
20 | Cc1cc(C)nc(NS(=O)(=O)c2ccc(NC(=O)C(C)Oc3ccccc3F)cc2)n1 (stereo not drawn) | 5.27%
21 | CC(C)(C)CC(=O)Nc1ccc(S(=O)(=O)Nc2ncccn2)cc1 | -0.2%
22 | NC(=O)CN1CCCCC1c1csc(Nc2ccccn2)n1 (stereo not drawn) | 8.38%
23 | CC(C)c1ccc(OCC(=O)Nc2ccc(S(=O)(=O)Nc3ccccn3)cc2)cc1 | 4.55%
24 | COc1ccc(C(=O)Nc2ccc(S(=O)(=O)Nc3ccccn3)cc2)cc1OC | 2.76%
25 | CNC(=O)C(c1cccc(Nc2ncc(C)s2)n1)C1CCN(C(=O)[C@H](CC(C)C)NC(=O)OC(C)(C)C)CC1 (stereo partly drawn) | 8.97%

Row | SMILES | relative growth in counter assay
26 | Cc1cc(NS(=O)(=O)c2ccc(NC(=O)c3ccccc3)cc2)nc(C)n1 | 0.4%
27 | CC(C)(N)C(=O)N1CCC(c2cccc(Nc3ncc(CC(F)(F)F)s3)n2)CC1 | -21.1%
28 | COc1cccc(C(=O)Nc2ccc(S(=O)(=O)Nc3ncccn3)cc2)c1 | -5%
29 | O=C(NCc1cnc(Nc2cccc(C3CCN(C(=O)C4CCCCC4)CC3)n2)s1)c1cccc(F)c1 | -9.34%
30 | CCCc1cnc(Nc2cccc(C3CCN(C(=O)C4CCCCC4)CC3)n2)s1 | -19.4%
31 | Cc1cccc(N2CC(C(=O)Nc3ccc(S(=O)(=O)Nc4ncccn4)cc3)CC2=O)c1C (stereo not drawn) | 2.21%
32 | Cc1cc(C)nc(NS(=O)(=O)c2ccc(NC(=O)CCl)cc2)n1 | 23.6%
33 | Cc1csc(Nc2cccc(C3CN(C(=O)CCc4nc(C)no4)CCO3)n2)n1 (stereo not drawn) | 4.72%
34 | Cc1cnc(Nc2cccc(C3CN(C(=O)C4CCCO4)CCO3)n2)s1 (stereo not drawn) | -14.9%
35 | Cc1ccc(Oc2cccc(N3C(=O)c4ccc(Oc5ccc(N)cc5)cc4C3=O)c2)cc1C | -3.99%
36 | Cc1cccc(Nc2nc(-c3sc(NC(=O)c4ccccc4)nc3C)cs2)n1 | 60.5%
37 | Cc1csc(Nc2cccc(C3CN(C(=O)CCOc4ccccc4C)CCO3)n2)n1 (stereo not drawn) | 49.2%
38 | COc1ccc(C(=O)Nc2ccc(S(=O)(=O)Nc3nccc(C)n3)cc2)cc1 | -6.7%
39 | CC(=O)Nc1ccc(-c2csc(Nc3ccccn3)n2)cc1 | 15.7%
40 | CCCOc1ccccc1C(=O)Nc1ccc(S(=O)(=O)Nc2nc(C)cc(C)n2)cc1 | 2.83%
41 | COc1cc(NS(=O)(=O)c2ccc(Nc3nc(-c4c(C)nc5ncccn45)cs3)cc2)nc(OC)n1 | 2.39%
42 | COCC(C)NC(=O)CN1CCC(c2cccc(Nc3nc(C)c(C)s3)n2)CC1 (stereo not drawn) | 25.6%
43 | O=C(O)CCCCCNc1cccc2c1C(=O)N(C1CCC(=O)NC1=O)C2=O (stereo not drawn) | 1.33%
44 | Cc1cc(C)nc(NS(=O)(=O)c2ccc(NC(=O)C(C)C)cc2)n1 | 2.66%
45 | Cc1nc(Nc2cccc(C3CCCN3C(=O)c3cc4ccc(F)cc4[nH]3)n2)sc1C (stereo not drawn) | 9.01%
46 | COc1ccc(N2CC(C(=O)Nc3ccc(S(=O)(=O)Nc4nc(C)cc(C)n4)cc3)CC2=O)cc1 (stereo not drawn) | 7.32%
47 | CC(C)c1cnc(Nc2cccc(C3CCN(C(=O)C4CCCCC4)CC3)n2)s1 | 11%
48 | Cc1ccc(Cl)cc1NC(=O)CSc1nnc2c(n1)[nH]c1ccc(F)cc12 | -2.7%
49 | CC(C)CC(=O)N1CCCC1c1csc(Nc2ccccn2)n1 (stereo not drawn) | -4%
50 | CCOc1ccccc1OCC(=O)Nc1ccc(S(=O)(=O)Nc2ncccn2)cc1 | 2.46%

Row | SMILES | relative growth in counter assay
51 | COc1cc2c(cc1CCC(=O)N1CCCC1c1cccc(Nc3nccs3)n1)CCC2 (stereo not drawn) | -3.49%
52 | O=C(C1CCCCC1)N1CCOC(c2cccc(Nc3ncc(Cc4ccc(F)cc4)s3)n2)C1 (stereo not drawn) | -1.26%
53 | Cc1cc(C)c2[nH]c3nc(SCC(=O)Nc4ccc(Cl)cc4)nnc3c2c1 | -17.9%
54 | Nc1ccc(C(=O)N2CCCC2c2cccc(Nc3nccs3)n2)cn1 (stereo not drawn) | -0.6%
55 | COc1cc(NS(=O)(=O)c2ccc(NC(=O)c3ccc([N+](=O)[O-])cc3)cc2)nc(OC)n1 | 4.43%
56 | O=C(Nc1ccc(S(=O)(=O)Nc2ncccn2)cc1)Oc1ccccc1 | -1.98%
57 | Cc1noc(CCC(=O)N2CCOC(c3cccc(Nc4nc(C)c(C)s4)n3)C2)n1 (stereo not drawn) | 5.54%
58 | COc1ccc(C(=O)Nc2ccc(S(=O)(=O)Nc3ncccn3)cc2)cc1OC | -2.72%
59 | O=C(CS(=O)(=O)c1ccccc1)Nc1ccc(S(=O)(=O)Nc2ncccn2)cc1 | 8.67%
60 | O=C(O)CCOCCOCCNc1ccc2c(c1)C(=O)N(C1CCC(=O)NC1=O)C2=O (stereo not drawn) | -0.35%
61 | Cc1cnc(Nc2cccc(C3CCN(CC(=O)N(C)C4CCCCC4)CC3)n2)s1 | -15.6%
62 | CC(C)(C)C(=O)N1CCC(Cc2ccc(Nc3ncc(-c4ccc(F)cc4)s3)nc2)CC1 | 12.2%
63 | CC(C)(N)C(=O)N1CCC(c2cccc(Nc3ncc(-c4cccnc4)s3)n2)CC1 | -23.8%
64 | O=C(CO)N1CCC(c2cccc(Nc3ncc(-c4ccccc4)s3)n2)CC1 | -21.4%
65 | CCCC(=O)Nc1ccc(S(=O)(=O)Nc2nc(C)cc(C)n2)cc1 | -9.14%
66 | O=C(O)CCOCCOCCOCCOCCNc1ccc2c(c1)C(=O)N(C1CCC(=O)NC1=O)C2=O (stereo not drawn) | 9.95%
67 | COc1cccc(CCC(=O)N2CCOC(c3cccc(Nc4ncc(C)s4)n3)C2)c1 (stereo not drawn) | 6.36%
68 | COc1ccc(-c2csc(Nc3ccc(S(=O)(=O)Nc4nc(C)cc(C)n4)cc3)n2)cc1 | -6.81%
69 | CCCC(=O)Nc1ccc(S(=O)(=O)Nc2cc(OC)nc(OC)n2)cc1 | -1.4%
70 | O=C(CN1C(=O)c2ccccc2C1=O)Nc1ccc(S(=O)(=O)Nc2ncccn2)cc1 | -1.34%
71 | Cc1cc(C)nc(NS(=O)(=O)c2ccc(NC(=O)CSc3nccn3C)cc2)n1 | 2.1%
72 | CC(C)C(=O)N1CCCC1c1csc(Nc2ccccn2)n1 (stereo not drawn) | 6.43%
73 | CC(=O)N1CCCC(c2csc(Nc3ccccn3)n2)C1 (stereo not drawn) | 0.33%
74 | COc1ccc(C(=O)Nc2ccc(S(=O)(=O)Nc3cc(C)nc(C)n3)cc2)cc1 | -14%
75 | O=C(C1CCCCC1)N1CCOC(c2cccc(Nc3ncc(Cc4cccc(Cl)c4)s3)n2)C1 (stereo not drawn) | 13.1%

Row | SMILES | relative growth in counter assay
76 | CC1CCc2cc(F)ccc2N1C(=O)CSc1nnc2c(n1)[nH]c1ccccc12 (stereo not drawn) | 6.61%
77 | Cc1cnc(Nc2cccc(C3CN(C(=O)c4ccccn4)CCO3)n2)s1 (stereo not drawn) | -7.73%
78 | Cc1nc(Nc2cccc(C3CCN(CC(=O)N4CCC(C)CC4)CC3)n2)sc1C | 26.6%
79 | Cc1ccnc(Nc2nc(-c3sc(NC(=O)c4ccccc4)nc3C)cs2)c1 | 68.2%
80 | O=C(Nc1ccc(S(=O)(=O)Nc2ncccn2)cc1)c1ccc(Br)cc1 | 1.1%
81 | Cc1ccc(Nc2nc(-c3sc(NC(=O)c4ccccc4)nc3C)cs2)nc1 | 74.3%
82 | CC(=O)N1CCCC1c1cccc(Nc2nc(C)cs2)n1 (stereo not drawn) | -5.77%
83 | Cc1cc(NS(=O)(=O)c2ccc(NC(=O)c3cc4ccccc4o3)cc2)nc(C)n1 | -3.17%
84 | Cc1csc(Nc2cccc(C3CCCN3C(=O)c3ccc4[nH]c(C(C)C)nc4c3)n2)n1 (stereo not drawn) | 30.5%
85 | Cc1ccnc(NS(=O)(=O)c2ccc(NC(=O)Cc3c(F)cccc3Cl)cc2)n1 | 10%
86 | CCOCCC(=O)Nc1ccc(S(=O)(=O)Nc2ncccn2)cc1 | 3.97%
87 | Cc1cc(C)nc(SCC(=O)Nc2ccc(S(=O)(=O)Nc3ncccn3)cc2)n1 | 19.9%
88 | O=C(/C=C/c1ccco1)N1CCCC(c2csc(Nc3ccccn3)n2)C1 (stereo not drawn) | 11.1%
89 | O=C(CSc1nnc2c(n1)[nH]c1ccc(Cl)cc12)Nc1ccc(Cl)cc1 | 3.64%
90 | CCCCc1cnc(Nc2cccc(C3CCN(C(=O)C(C)(C)NC(=O)COC)CC3)n2)s1 | -10.6%
91 | Cc1ccc(C)c(OCCCC(=O)Nc2ccc(S(=O)(=O)Nc3ncccn3)cc2)c1 | -2.63%
92 | O=C1CCCN1CCOCC(=O)N1CCOC(c2cccc(Nc3nccs3)n2)C1 (stereo not drawn) | -1.14%
93 | O=C1CCC(N2C(=O)c3cc(F)c(N4CCN(CCC5CCNCC5)CC4)cc3C2=O)C(=O)N1 (stereo not drawn) | 1.21%
94 | Cc1cc(C)nc(NS(=O)(=O)c2ccc(Nc3nc(-c4ccc(Cl)cc4)cs3)cc2)n1 | -7.62%
95 | Cc1cnc(Nc2cccc(C3CN(C(=O)COc4ccccc4)CCO3)n2)s1 (stereo not drawn) | -9.61%
96 | Cn1nccc1/C=C/C(=O)N1CCCC(c2cc3ccccc3c(Nc3nccs3)n2)C1 (stereo not drawn) | -13.3%
97 | CCC(Oc1ccccc1)C(=O)Nc1ccc(S(=O)(=O)Nc2ncccn2)cc1 (stereo not drawn) | 27.4%
98 | CC1(C)C=C(CC(=O)N2CCOC(c3cccc(Nc4nccs4)n3)C2)CC(C)(C)N1 (stereo not drawn) | 6.81%
